Among the data in PubChem BioAssay (NCATS) are Potency values, retold here.

Inconclusive results are not listed. Entries that show only a call come without a potency. Activity calls are given as the source filed them. Calls follow the shape of the dose curve; as a rule, active = well fitted inhibition curve with a large enough effect; inconclusive = small, poorly fitted or top-dose-only effect; inactive = no such curve, though single readings can be large or run the other way.

Assay [1] deals with Zika virus NS2B-NS3 protease (linked construct). As to the kind of experiment: Primary screen NINDS Rhodamine qHTS for Zika virus inhibitors (AID 1347160). Also: nearly all actives have a fitted effect of over 55% in size. In short, it runs like this: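 Purified linked NS2B-NS3 protease (NS2B hydrophilic domain joined to NS3 protease by flexible linker), 25 nM in 10 mM Tris-HCl pH 8.0, 0.01% Tween 20. Compounds titrated, 15 min preincubation at room temperature; 1.5 microM Rhodamine110 substrate, FITC fluorescence change over 15 min.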

For assay [2], the system named is Zika virus NS2B-NS3 protease (unlinked complex). As to the kind of experiment: Primary screen GU Rhodamine qHTS for Zika virus inhibitors: Unlinked NS2B-NS3 protease assay (AID 1347159). Also: nearly all actives have a fitted effect of over 60% in size. Put shortly: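 Noncovalent NS2B hydrophilic domain–NS3 protease domain complex (25 nM) preincubated 15 min at room temperature with compounds (up to 114 microM) in 10 mM Tris-HCl pH 8.0, 0.01% Tween 20; 1.5 microM Rhodamine110 substrate added, fluorescence change over 15 min fitted to Hill equation.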

Take `CCOCc1cc(OC)c(-c2ccc(C[C@H](NC(=O)c3c(F)cccc3F)C(=O)O)cc2)c(OC)c1`: the Potency result in assay [1] was “inactive”. On the same count and under the same terms, as for `CCC(=O)O[C@H]1C(C)(C)[C@H]([C@@H](O)C(=O)OC)[C@]2(C)C(=O)[C@@]1(O)[C@H]1O[C@]13C1CC(=O)O[C@@H](c4ccoc4)[C@]1(C)CCC32` (stereo partly specified), the entry is “inactive”.

As for `CC(=O)c1cc(C(=O)N[C@@H](C)Cn2ccc(-c3ccc(C#N)c(Cl)c3)n2)[nH]n1`, the Potency entry in assay [2] and in assay [1] was “inactive” in each case. Consider `C=C1CN(Cc2ccc(C(=O)Nc3ccccc3N)cc2)C(=O)c2ccccc21`, for which the Potency result in assay [2] and in assay [1] was “inactive” in each case. Consider `CC1(C)CC[C@]2(C(=O)O[C@@H]3O[C@H](CO)[C@@H](O)[C@H](O)[C@H]3O)CC[C@]3(C)C(=CCC4[C@@]5(C)CC[C@H](O[C@@H]6O[C@H](C(=O)O)[C@@H](O)[C@H](O)[C@H]6O)C(C)(C)C5CC[C@]43C)C2C1` (stereo partly specified), for which the Potency result in assay [1] is “inactive”.

For `CO[C@H]1O[C@@H]2O[C@]3(C)CC[C@H]4[C@H](C)CC[C@@H]([C@H]1C)[C@@]24OO3`, in assay [1], the Potency entry was “inactive”. Still for that read-out and setting: to `Nc1nc(Nc2ccc(S(N)(=O)=O)cc2)n(C(=S)Nc2c(F)cccc2F)n1` belongs “inactive”. On to `CC/C=C/CC1=C(CCCCC(CCC(=O)O)OC(C)=O)CCC1=O` (stereo unspecified), for which the Potency entry in assay [1] was “inactive”. Still for that read-out and setting: to `O=C1NC(Cc2ccccc2)C(=O)N2CCCC12` (stereo unspecified) belongs “inactive”. `CC(C)(C)NCCCNC(=O)c1cccc(Br)c1`: the Potency entry in assay [2] and in assay [1] was “inactive” each time. Take `CC(=O)NC1C(OC(C)(C)C2CCC3(C)C=C(C4CCC5C4(C)CC(O)C4OC(C(C)(C)O)CCC45C)CCC3O2)OC(CO)C(O)C1O` (stereo unspecified): the Potency result in assay [2] and in assay [1] was “inactive” in each case.

With `CC1C(OC(=O)c2ccccc2)C(O)C2C(C(=O)O)=COC(OC3OC(CO)C(O)C(O)C3O)C12` (stereo unspecified), the Potency result in assay [1] was “inactive”.
